# PubChem BioAssay AID2685 (National Center for Advancing Translational Sciences (NCATS), 2010)
# The campaign covered roughly 320,000 compounds. About 2,100 (0.66%) were called active. Roughly 53% stayed inconclusive and do not appear here. Calls follow the shape of the dose curve; as a rule, active = well fitted inhibition curve with a large enough effect in the signal ratio, with a control signal flat (not every such curve was filed as active); inconclusive = small, poorly fitted or top-dose-only effect, or effect the other way, or a change in a side signal; inactive = flat fitted curve, though single readings scatter; the % refers to the signal ratio. Many of the other results were omitted from the sample, so actives are more common in it than they were.
# Test: qHTS Assay for Lipid Storage Modulators in Drosophila S3 Cells;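 as to cell number change: cells counted by Cell Tracker Red CMTPX staining in the red channel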; as to lipid storage change, negative = inhibition: % is scaled to controls: 0 for no effect and ±100 for the full control effect
# Settings: BODIPY lipid droplet fluorescence, 18-24 h, cells fed with added oleic acid; cell number change: measured here: cell count max response; series mostly up to 46.1 µM; lipid storage change, negative = inhibition: at the top concentration
# In short: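 Drosophila S3 cells got compounds at several concentrations plus oleic acid (400 uM solution). Laser-scanning cytometry with 488 nm excitation read lipid droplets at 500-530 nm and cells at 575-640 nm. Percent activity was relative to 20 uM Triacsin C.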
# Potency is read from the fitted curve at half-maximal effect.
Structure (SMILES),outcome,cell number change,"lipid storage change, negative = inhibition",Potency
Clc1cccc(NCc2nnc(SCc3ccccc3)o2)c1,–,-10.7%,9.23% (inactive),–
NS(=O)(=O)c1ccc(CNC(=O)/C=C/c2ccccc2)cc1,–,2.48%,-14.1% (inactive),–
COc1ccc(Cc2nc3ccc(C(=O)NCc4cc(C)no4)cc3o2)cc1OC,–,-13.7%,-19.9% (inactive),–
Cc1ccc(C(=O)N2C3=C(CCCC3)C(=O)NC23CCCCC3)cc1,–,3.44%,-6.74% (inactive),–
CCOC(=O)c1[nH]c2ccc(Cl)cc2c1NC(=O)c1nonc1C,–,-14.5%,-7.98% (inactive),–
COc1ccc(S(=O)(=O)c2c(O)c3ccc(C(=O)Nc4ccc(F)cc4)cc3[nH]c2=O)cc1,inactive,-7.08%,–,–
O=C(CNC(=O)c1ccco1)OCC(=O)c1ccc(Cl)cc1,–,3.11%,-4.23% (inactive),–
Cc1c(NC(=O)/C=C/c2ccc(S(=O)(=O)N3CCOCC3)cc2)c(=O)n(-c2ccccc2)n1C,–,8.27%,5.25% (inactive),–
CCc1nnc(NC(=O)CSc2nnc(-c3c[nH]c4ccccc34)n2C)s1,–,4.19%,3.62% (inactive),–
CC(C)c1nc2sc3c(=O)[nH]cnc3c2c2c1CCC2,–,-2.67%,5.84% (inactive),–
CNC(=O)c1ccccc1S(=O)(=O)c1ccccc1C#N,–,-5.1%,4.63% (inactive),–
CCCCN(C(=O)C1CCCC1)c1c(N)n(CCC)c(=O)[nH]c1=O,–,10.4%,-1.72% (inactive),–
Nc1nc(-c2ccccc2)c(-c2ccccc2)s1,–,–,2.72% (inactive),–
COc1ccccc1N1CCN(CC(=O)Nc2ccnn2C2CCCC2)CC1,–,1.72%,6.76% (inactive),–
Cc1ccc(/C=N/N2CCN(Cc3ccc(Cl)cc3)CC2)o1,–,-6.6%,-1.89% (inactive),–
CCCC[C@@H]1CNC(=O)C(=O)N1CCc1cc(C(F)(F)F)cc(C(F)(F)F)c1,–,3.93%,0.436% (inactive),–
O=C(CCCOc1ccccc1)Nc1cccc(S(=O)(=O)N2CCCCCC2)c1,–,-1%,–,0.651 µM (active)
COc1ccc(CNc2nc(-c3ccccc3)nc3ccccc23)cc1OC,–,-4.67%,4% (inactive),–
Cc1cc(NC(=O)COC(=O)CSc2nc3cc(Cl)ccc3n2Cc2ccccc2)no1,–,-15.1%,10.6% (inactive),–
CCN(CC)c1ccc(/C=N/NC(=O)C(O)(c2ccccc2)c2ccccc2)o1,–,-15.7%,–,20.6 µM (active)
O=C(NCCc1c[nH]c2ccccc12)C(=O)NCC(c1ccco1)N1CCN(c2ccccc2)CC1 (stereo not given),–,-12.5%,20.1% (inactive),–
COc1ccc(C)cc1NS(=O)(=O)c1ccc2c(c1)N(C)CCO2,–,6.6%,–,20.6 µM (active)

Structure (SMILES),outcome,cell number change,"lipid storage change, negative = inhibition",Potency
O=C(O)c1ccc(N2N=C(c3ccccc3)CC2c2ccccc2)cc1 (stereo not given),inactive,-6.08%,–,–
Cc1ccc(OCC(=O)NNC(=S)NC(=O)c2ccc(Br)o2)c(C)c1,–,7.54%,19.1% (inactive),–
Cc1ccc(CNC(=O)C(Cc2ccccc2)NS(=O)(=O)c2cccs2)cc1 (stereo not given),inactive,–,–,–
COc1ccc(C(=O)NNC(=S)NC(=O)c2ccco2)cc1,–,1.44%,-27% (inactive),–
Cc1ccc(S(=O)(=O)N2CCOCC2)cc1NC(=O)COC(=O)CCC(=O)c1ccc(F)cc1,–,14.2%,17% (inactive),–
CN(C)c1ccc(-c2ccc3c(=O)c4ccccc4n(C)c3c2)cn1,–,-7.49%,–,23.1 µM (active)
CC(C)CC(NC(N)=O)C(=O)NCc1ccc(Cl)cc1 (stereo not given),–,6.23%,-1.44% (inactive),–
COc1ccc([C@@H]2C[C@@H](c3ccccc3)Oc3cc(OC)c(OC)c(OC)c32)cc1,–,-1.66%,-12.6% (inactive),–
O=C(NC1CCOC1)c1ccc(OC2CCN(CCc3ccccc3)CC2)cc1 (stereo not given),–,-24%,-5.98% (inactive),–
O=C(Nc1ccc(NC(=O)c2cccs2)cn1)c1ccccc1,–,8.82%,-16.2% (inactive),–
Cc1ccc(C(O)(C(=O)NNc2ccc3ccccc3n2)c2ccc(C)cc2)cc1,–,-2.27%,-4.95% (inactive),–
Cn1c(CC(=O)NCCO)c(Sc2ccccc2)c2ccccc21,–,-10.3%,-11.2% (inactive),–
OCCNc1ncnc2c1sc1nc(N3CCOCC3)c3c(c12)CCC3,inactive,0.136%,–,–
COc1ccc(C(=O)Nc2cccc(S(=O)(=O)NC3=NCCCCC3)c2)cc1,–,-1.04%,10.1% (inactive),–
CC(C)OCCCNC(=O)CCC(=O)NNc1nc2ccccc2c2nc(-c3ccccc3)nn12,–,-5.84%,–,11.6 µM (active)
COc1cccc(C(=O)COc2cccc(NC(=O)c3ccco3)c2)c1,–,29%,12.1% (inactive),–
Cn1c(CCN2CCN(c3ccccn3)CC2)nc2cc(NS(=O)(=O)c3ccccc3)ccc21,–,8.74%,8.02% (inactive),–
COc1ccc(NS(=O)(=O)c2ccc3c(c2)oc(=O)n3C)cc1Cl,–,10.6%,4.42% (inactive),–
CC(C)CCNC(=O)CN(Cc1ccccc1)C(=O)CCC(=O)Nc1nccs1,inactive,2.61%,–,–
CCn1c(=O)n(CC)c2cc(N3CCCC3)c(NC(=O)c3cc(Cl)ccc3OC)cc21,–,-12.8%,–,5.8 µM (active)
CCN(CC)S(=O)(=O)c1ccc(N2CCOCC2)c(NC(=O)CN2C(=O)NC(C)(c3ccccc3)C2=O)c1 (stereo not given),–,–,12.6% (inactive),–
CCn1c2ccccc2c2cc(NC(=O)CN(C)CC(=O)Nc3ccc(N4CCOCC4)cc3)ccc21,–,-4.9%,-0.511% [at 9.22 µM] (inactive),–
